PMC7862700, “An all-to-all approach to the identification of sequence-specific readers for epigenetic DNA modifications on cytosine”

How the values were obtained:
Assay in all cases: DAPPL (digital affinity profiling via proximity ligation, sequencing); 10 mM Tris-HCl pH 7.5, 50 mM NaCl, 1 mM DTT, 4% glycerol, room temperature, 30 min; GST-TFs on glutathione beads, 16-mer random dsDNA library, 0.1% formaldehyde crosslink after washing; high values mean tight binding
FLI1 = molecular target: T1, FLI1 (Homo sapiens, UniProt Q01543 1-452); details: protein: recombinant; tags: N-terminal GST; dsDNA, one strand shown
T1 sequence: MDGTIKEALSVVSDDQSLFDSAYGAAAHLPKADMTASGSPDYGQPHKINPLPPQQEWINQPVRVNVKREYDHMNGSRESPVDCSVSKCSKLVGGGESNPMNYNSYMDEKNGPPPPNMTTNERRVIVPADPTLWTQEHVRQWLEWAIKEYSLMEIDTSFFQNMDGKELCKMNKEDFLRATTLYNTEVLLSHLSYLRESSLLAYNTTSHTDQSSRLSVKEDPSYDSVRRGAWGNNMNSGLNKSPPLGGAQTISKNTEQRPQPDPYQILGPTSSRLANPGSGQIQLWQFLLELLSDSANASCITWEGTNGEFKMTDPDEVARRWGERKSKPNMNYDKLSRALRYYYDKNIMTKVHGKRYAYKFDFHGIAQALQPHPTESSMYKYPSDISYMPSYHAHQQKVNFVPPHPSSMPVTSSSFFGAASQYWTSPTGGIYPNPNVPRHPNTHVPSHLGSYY
Summary of the method: (§1)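 Human transcription factors carrying a GST fusion were produced in yeast, bound to glutathione beads, tagged with DNA barcodes and pooled together with a tag-only sample. Each pool was held with 200 nmole of a random double-stranded 16-mer DNA library in Tris/NaCl/DTT/glycerol buffer for 30 min at room temperature, then washed, crosslinked in 0.1% formaldehyde, proximity-ligated with BsaI/T4 ligase (1 h, 37 °C), PCR-amplified and sequenced on an Illumina NextSeq500. Binding signal is the read frequency of each hexamer for a given factor divided by its frequency in the tag-only sample.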

ELK1 = molecular target: T2, ELK1 (Homo sapiens, UniProt P19419 1-428); details: protein: recombinant; tags: N-terminal GST; dsDNA, one strand shown
T2 sequence: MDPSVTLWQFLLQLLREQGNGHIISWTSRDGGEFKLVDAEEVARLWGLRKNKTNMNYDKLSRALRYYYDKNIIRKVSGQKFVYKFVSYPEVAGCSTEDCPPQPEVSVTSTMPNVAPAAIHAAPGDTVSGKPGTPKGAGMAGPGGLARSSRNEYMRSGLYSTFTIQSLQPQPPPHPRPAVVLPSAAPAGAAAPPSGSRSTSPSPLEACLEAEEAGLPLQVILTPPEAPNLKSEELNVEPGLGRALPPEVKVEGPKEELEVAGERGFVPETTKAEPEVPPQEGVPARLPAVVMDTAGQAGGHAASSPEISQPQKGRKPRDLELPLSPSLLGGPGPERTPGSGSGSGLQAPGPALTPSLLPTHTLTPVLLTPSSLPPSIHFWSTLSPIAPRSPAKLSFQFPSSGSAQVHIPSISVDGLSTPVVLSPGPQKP
Summary of the method: as §1

GABPA = molecular target: T3, GABPA (Homo sapiens, UniProt Q06546 1-454); details: protein: recombinant; tags: N-terminal GST; dsDNA, one strand shown
T3 sequence: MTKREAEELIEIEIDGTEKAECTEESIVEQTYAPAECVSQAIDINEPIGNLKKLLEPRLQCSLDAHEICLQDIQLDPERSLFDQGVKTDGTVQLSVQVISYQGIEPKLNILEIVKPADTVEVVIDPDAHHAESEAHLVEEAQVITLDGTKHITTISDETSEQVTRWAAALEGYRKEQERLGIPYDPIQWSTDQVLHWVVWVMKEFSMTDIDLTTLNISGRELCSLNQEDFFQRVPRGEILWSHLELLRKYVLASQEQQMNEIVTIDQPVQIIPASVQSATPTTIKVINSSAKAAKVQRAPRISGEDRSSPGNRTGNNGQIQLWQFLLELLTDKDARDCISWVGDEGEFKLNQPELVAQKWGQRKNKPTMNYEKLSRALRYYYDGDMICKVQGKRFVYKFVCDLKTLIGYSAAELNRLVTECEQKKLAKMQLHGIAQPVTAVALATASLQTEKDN
Summary of the method: as §1

ERG = molecular target: T4, ERG (Homo sapiens, UniProt P11308 1-479); details: protein: recombinant; tags: N-terminal GST; dsDNA, one strand shown
T4 sequence: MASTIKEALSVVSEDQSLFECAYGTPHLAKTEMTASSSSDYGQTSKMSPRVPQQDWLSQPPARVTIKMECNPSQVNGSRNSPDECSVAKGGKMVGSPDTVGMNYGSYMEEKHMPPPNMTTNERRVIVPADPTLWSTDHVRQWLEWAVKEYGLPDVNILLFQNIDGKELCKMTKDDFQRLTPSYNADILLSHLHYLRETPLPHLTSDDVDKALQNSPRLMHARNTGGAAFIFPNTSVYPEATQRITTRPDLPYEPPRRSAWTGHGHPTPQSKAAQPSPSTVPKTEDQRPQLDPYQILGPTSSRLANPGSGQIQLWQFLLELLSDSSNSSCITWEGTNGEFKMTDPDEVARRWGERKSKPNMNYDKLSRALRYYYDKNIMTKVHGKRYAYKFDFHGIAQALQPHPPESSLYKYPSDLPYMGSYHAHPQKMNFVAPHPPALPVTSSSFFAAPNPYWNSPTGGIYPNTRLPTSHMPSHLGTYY
Summary of the method: as §1

ELF1 = ELF1 (Homo sapiens, UniProt P32519 1-619); details: protein: recombinant; tags: N-terminal GST; dsDNA, one strand shown
Summary of the method: as §1

EHF = molecular target: T5, EHF (Homo sapiens, UniProt Q9NZC4 1-300); details: protein: recombinant; tags: N-terminal GST; dsDNA, one strand shown
T5 sequence: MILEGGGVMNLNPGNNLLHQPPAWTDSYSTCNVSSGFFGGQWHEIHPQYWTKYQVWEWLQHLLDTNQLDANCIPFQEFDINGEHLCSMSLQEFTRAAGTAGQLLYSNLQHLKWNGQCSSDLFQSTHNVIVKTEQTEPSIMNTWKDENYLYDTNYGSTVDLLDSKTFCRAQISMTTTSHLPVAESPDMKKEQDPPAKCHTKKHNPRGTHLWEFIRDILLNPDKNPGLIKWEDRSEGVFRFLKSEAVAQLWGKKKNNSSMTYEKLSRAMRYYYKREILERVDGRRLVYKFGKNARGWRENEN
Summary of the method: as §1

SPI1 = SPI1 (Homo sapiens, UniProt P17947 1-270); details: protein: recombinant; tags: N-terminal GST; dsDNA, one strand shown
Summary of the method: as §1

SPIB = SPIB (Homo sapiens, UniProt Q01892 1-262); details: protein: recombinant; tags: N-terminal GST; dsDNA, one strand shown
Summary of the method: as §1

ELK3 = molecular target: T6, ELK3 (Homo sapiens, UniProt P41970 1-407); details: protein: recombinant; tags: N-terminal GST; dsDNA, one strand shown
T6 sequence: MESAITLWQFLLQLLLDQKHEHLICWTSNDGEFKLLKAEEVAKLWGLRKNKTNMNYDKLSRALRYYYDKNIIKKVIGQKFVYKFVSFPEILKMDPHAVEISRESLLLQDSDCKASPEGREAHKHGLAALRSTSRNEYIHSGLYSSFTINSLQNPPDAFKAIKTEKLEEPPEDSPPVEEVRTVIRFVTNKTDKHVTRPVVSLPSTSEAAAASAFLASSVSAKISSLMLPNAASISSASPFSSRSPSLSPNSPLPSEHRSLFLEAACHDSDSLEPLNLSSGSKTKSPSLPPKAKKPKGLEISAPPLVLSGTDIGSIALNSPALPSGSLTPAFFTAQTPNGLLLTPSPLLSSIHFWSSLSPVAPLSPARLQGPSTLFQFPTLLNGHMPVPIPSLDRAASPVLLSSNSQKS
Summary of the method: as §1

FEV = molecular target: T7, FEV (Homo sapiens, UniProt Q99581 1-238); details: protein: recombinant; tags: N-terminal GST; dsDNA, one strand shown
T7 sequence: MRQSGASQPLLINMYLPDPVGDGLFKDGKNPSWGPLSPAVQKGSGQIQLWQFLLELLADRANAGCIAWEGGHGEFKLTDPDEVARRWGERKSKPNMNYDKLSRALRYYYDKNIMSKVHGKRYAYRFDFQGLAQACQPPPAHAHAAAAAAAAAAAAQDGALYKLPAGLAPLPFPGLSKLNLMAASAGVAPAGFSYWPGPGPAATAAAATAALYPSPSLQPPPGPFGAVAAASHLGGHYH
Summary of the method: as §1

ETV5 = ETV5 (Homo sapiens, UniProt P41161 1-510); details: protein: recombinant; tags: N-terminal GST; dsDNA, one strand shown
Summary of the method: as §1

HSF1 = HSF1 (Homo sapiens, UniProt Q00613 1-529); details: protein: recombinant; tags: N-terminal GST; chain copies: 3; dsDNA, one strand shown
Summary of the method: as §1

SPIC = molecular target: T8, SPIC (Homo sapiens, UniProt Q8N5J4 1-248); details: protein: recombinant; tags: N-terminal GST; dsDNA, one strand shown
T8 sequence: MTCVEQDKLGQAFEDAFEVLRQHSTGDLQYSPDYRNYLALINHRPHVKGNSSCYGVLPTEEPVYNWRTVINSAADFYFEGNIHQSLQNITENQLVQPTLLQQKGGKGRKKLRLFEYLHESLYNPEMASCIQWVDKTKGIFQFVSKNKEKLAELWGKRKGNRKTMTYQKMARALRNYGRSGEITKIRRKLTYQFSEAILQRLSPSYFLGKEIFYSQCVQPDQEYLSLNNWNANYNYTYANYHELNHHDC
Summary of the method: as §1

ELF4 = ELF4 (Homo sapiens, UniProt Q99607 1-663); details: protein: recombinant; tags: N-terminal GST; dsDNA, one strand shown
Summary of the method: as §1

ELK4 = molecular target: T9, ELK4 (Homo sapiens, UniProt P28324-2 1-405); details: protein: recombinant; tags: N-terminal GST; dsDNA, one strand shown
T9 sequence: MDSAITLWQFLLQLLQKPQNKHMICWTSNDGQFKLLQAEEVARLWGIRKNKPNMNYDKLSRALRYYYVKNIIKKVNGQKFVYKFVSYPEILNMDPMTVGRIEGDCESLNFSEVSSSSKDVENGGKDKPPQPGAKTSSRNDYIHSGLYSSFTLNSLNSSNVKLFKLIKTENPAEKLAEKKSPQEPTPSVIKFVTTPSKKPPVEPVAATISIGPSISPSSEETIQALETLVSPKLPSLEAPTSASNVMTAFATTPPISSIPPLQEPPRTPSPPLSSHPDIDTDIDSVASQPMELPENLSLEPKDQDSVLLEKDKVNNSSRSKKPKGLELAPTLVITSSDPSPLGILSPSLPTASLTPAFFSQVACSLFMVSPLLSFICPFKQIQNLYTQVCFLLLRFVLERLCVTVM
Summary of the method: as §1

ETV2 = molecular target: T10, ETV2 (Homo sapiens, UniProt O00321 1-342); details: protein: recombinant; tags: N-terminal GST; dsDNA, one strand shown
T10 sequence: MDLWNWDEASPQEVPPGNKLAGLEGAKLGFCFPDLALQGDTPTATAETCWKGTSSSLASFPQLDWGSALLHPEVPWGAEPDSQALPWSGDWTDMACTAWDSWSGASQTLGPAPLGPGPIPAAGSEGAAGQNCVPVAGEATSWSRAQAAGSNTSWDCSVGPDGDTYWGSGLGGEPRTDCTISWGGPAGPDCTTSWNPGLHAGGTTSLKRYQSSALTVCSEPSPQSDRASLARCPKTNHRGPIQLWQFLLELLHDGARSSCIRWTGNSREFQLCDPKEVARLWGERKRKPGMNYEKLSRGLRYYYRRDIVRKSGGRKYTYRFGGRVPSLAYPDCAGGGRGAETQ
Summary of the method: as §1

ELF3 = molecular target: T11, ELF3 (Homo sapiens, UniProt P78545 1-371); details: protein: recombinant; tags: N-terminal GST; dsDNA, one strand shown
T11 sequence: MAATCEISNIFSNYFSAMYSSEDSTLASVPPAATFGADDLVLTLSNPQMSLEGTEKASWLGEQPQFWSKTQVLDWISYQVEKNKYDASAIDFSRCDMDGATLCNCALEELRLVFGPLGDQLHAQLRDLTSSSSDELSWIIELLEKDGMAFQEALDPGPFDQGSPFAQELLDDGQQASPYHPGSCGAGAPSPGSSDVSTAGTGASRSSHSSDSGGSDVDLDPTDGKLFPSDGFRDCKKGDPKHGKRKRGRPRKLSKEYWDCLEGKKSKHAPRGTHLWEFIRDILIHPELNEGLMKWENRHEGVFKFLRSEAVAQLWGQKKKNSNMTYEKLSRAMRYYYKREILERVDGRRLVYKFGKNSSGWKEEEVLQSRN
Summary of the method: as §1

CRX = CRX (Homo sapiens, UniProt O43186 1-299); details: protein: recombinant; tags: N-terminal GST; dsDNA, one strand shown
Summary of the method: as §1

ETV1 = ETV1 (Homo sapiens, UniProt P50549 1-477); details: protein: recombinant; tags: N-terminal GST; dsDNA, one strand shown
Summary of the method: as §1

Chain of CRX (O43186 whole entry): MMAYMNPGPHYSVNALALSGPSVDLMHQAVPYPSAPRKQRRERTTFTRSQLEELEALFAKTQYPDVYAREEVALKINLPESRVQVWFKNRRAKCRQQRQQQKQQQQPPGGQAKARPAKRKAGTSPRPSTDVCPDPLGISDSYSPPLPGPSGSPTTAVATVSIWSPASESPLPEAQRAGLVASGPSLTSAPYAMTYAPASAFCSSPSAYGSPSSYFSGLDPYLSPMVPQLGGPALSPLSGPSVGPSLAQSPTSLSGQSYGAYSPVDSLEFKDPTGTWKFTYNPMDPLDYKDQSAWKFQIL
Chain of SPIB (Q01892 whole entry): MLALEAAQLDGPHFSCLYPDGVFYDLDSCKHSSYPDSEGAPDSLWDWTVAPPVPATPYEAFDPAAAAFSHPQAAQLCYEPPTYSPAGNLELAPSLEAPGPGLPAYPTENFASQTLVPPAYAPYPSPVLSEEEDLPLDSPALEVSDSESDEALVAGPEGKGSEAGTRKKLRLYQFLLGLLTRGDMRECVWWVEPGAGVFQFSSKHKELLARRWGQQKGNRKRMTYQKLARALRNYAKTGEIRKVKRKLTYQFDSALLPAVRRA
Chain of ELF1 (P32519 whole entry): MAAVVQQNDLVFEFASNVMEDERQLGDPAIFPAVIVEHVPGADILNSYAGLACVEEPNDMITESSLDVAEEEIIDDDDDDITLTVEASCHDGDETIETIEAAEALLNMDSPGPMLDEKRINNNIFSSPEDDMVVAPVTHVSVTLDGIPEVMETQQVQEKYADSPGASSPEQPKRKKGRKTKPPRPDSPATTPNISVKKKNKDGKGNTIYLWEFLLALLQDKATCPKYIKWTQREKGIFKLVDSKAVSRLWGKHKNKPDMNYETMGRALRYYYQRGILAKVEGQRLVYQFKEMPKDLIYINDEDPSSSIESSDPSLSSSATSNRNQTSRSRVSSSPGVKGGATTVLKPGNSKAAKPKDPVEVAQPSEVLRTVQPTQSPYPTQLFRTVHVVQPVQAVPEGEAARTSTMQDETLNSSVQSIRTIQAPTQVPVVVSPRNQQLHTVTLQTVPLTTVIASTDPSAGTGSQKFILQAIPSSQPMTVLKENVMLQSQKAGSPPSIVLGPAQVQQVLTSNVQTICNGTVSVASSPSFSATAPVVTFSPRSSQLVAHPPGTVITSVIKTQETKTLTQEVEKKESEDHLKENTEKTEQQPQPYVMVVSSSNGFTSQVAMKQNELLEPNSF
Chain of ELF4 (Q99607 whole entry): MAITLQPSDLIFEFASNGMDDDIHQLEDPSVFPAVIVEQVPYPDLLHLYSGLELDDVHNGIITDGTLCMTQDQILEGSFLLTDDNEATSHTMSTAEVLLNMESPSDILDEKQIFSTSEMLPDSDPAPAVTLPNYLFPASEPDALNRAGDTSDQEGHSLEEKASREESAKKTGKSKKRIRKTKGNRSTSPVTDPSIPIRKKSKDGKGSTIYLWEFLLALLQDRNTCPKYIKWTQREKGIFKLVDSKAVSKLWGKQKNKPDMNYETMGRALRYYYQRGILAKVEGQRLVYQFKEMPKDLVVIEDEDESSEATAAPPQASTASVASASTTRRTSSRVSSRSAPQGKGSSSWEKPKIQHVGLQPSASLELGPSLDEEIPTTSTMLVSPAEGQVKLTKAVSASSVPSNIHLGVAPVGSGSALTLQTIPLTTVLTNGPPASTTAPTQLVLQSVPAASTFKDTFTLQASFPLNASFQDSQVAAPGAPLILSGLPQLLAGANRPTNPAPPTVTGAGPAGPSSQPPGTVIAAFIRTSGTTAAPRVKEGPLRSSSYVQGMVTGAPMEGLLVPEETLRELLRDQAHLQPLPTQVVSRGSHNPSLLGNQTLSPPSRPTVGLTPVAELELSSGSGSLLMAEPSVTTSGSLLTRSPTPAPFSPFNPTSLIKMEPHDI
Chain of ETV5 (P41161 whole entry): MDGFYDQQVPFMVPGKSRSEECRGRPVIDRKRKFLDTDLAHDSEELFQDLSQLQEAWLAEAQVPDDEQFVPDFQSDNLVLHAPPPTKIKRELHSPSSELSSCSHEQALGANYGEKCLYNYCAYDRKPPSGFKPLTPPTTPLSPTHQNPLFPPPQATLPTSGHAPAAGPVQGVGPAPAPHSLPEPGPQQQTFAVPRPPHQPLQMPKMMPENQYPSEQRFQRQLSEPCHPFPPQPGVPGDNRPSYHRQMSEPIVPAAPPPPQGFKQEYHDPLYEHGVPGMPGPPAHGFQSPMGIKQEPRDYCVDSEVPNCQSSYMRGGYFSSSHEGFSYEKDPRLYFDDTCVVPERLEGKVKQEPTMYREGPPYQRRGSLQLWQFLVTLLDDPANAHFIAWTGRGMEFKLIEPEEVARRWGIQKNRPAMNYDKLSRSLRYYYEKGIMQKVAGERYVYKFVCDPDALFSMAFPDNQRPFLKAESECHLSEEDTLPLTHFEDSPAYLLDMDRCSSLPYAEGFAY
Chain of ETV1 (P50549 whole entry): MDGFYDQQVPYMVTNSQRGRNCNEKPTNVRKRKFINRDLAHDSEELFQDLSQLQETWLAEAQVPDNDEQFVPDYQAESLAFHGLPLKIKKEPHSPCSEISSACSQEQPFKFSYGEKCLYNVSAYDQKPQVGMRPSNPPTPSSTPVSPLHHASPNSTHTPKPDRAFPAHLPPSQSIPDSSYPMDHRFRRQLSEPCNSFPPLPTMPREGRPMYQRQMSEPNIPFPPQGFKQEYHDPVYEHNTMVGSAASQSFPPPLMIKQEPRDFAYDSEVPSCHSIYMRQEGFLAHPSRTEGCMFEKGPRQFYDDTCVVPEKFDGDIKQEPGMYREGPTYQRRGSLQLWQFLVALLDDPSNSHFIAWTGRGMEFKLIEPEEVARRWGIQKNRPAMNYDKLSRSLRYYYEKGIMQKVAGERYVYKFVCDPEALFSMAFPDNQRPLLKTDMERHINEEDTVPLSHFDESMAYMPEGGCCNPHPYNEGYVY
Chain of HSF1 (Q00613 whole entry): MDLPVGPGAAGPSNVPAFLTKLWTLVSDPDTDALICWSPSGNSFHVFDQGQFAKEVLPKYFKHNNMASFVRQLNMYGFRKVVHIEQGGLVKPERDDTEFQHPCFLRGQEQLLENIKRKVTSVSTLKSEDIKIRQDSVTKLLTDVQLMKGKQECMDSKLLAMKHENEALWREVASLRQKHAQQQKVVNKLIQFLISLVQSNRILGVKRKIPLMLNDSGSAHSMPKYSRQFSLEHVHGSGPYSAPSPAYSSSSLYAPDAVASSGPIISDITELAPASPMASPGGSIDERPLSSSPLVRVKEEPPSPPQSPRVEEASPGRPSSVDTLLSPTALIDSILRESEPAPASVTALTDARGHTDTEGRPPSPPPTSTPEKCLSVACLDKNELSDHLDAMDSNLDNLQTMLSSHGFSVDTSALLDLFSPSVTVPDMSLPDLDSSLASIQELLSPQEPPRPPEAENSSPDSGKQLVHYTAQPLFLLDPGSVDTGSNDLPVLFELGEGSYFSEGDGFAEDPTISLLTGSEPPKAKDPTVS

CTTTAC
binding signal (FLI1): 1.24 fold enrichment (6-mer frequency, TF over GST control)
binding signal (ELK1): 1.43 fold enrichment (6-mer frequency, TF over GST control)
binding signal (GABPA): 1.51 fold enrichment (6-mer frequency, TF over GST control)
binding signal (ERG): 1.31 fold enrichment (6-mer frequency, TF over GST control)
binding signal (ELF1): 1.4 fold enrichment (6-mer frequency, TF over GST control)
binding signal (EHF): 1.38 fold enrichment (6-mer frequency, TF over GST control)
binding signal (SPI1): 1.4 fold enrichment (6-mer frequency, TF over GST control)
binding signal (SPIB): 1.41 fold enrichment (6-mer frequency, TF over GST control)
binding signal (ELK3): 1.47 fold enrichment (6-mer frequency, TF over GST control)
binding signal (FEV): 1.31 fold enrichment (6-mer frequency, TF over GST control)
binding signal (ETV5): 1.3 fold enrichment (6-mer frequency, TF over GST control)
binding signal (HSF1): 1.37 fold enrichment (6-mer frequency, TF over GST control)
binding signal (SPIC): 1.4 fold enrichment (6-mer frequency, TF over GST control)
binding signal (ELF4): 1.45 fold enrichment (6-mer frequency, TF over GST control)
binding signal (ELK4): 1.44 fold enrichment (6-mer frequency, TF over GST control)
binding signal (ETV2): 1.41 fold enrichment (6-mer frequency, TF over GST control)
binding signal (ELF3): 1.44 fold enrichment (6-mer frequency, TF over GST control)
binding signal (CRX): 1.51 fold enrichment (6-mer frequency, TF over GST control)
binding signal (ETV1): 1.3 fold enrichment (6-mer frequency, TF over GST control)
